High-throughput results deposited in PubChem BioAssay by National Center for Advancing Translational Sciences (NCATS).
The list is not random: actives were taken first. Their share in the collection is about 5.7%.
ATXN2 expr inh – Primary qHTS for Inhibitors of ATXN expression | Potency, µM (doses to about 57 µM), for the others: at the highest dose activity change, negative = inhibition, hits mostly inhibitors | HEK-293 ATXN2-luciferase reporter, luminescence, 24 h | 360,000 tested, 0.72% active; also: potency is read from the fitted curve at half-maximal effect; % is scaled to controls: 0 for no effect and ±100 for the full control effect; nearly all actives have a fitted effect of over 55% in size
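qHTS (up to 57 uM final) was run with 24 h compound exposure of reporter cells at 37 °C. Each well was multiplexed: SteadyGlo luminescence measured ATXN2-luciferase expression after a fluorogenic Gly-Phe-AFC viability readout (25 uM final).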
TGFb inhibitor – qHTS for Inhibitors of TGF-b | HepG2 CAGA-GFP TGF-b/SMAD3 reporter, GFP fluorescence, 18 h; TGF-beta stimulated, 500 pg/mL final | Potency, µM (series often up to 46.1 µM), without a hit: top-dose activity, negative = inhibition, usual class: inhibitors | 410,000 tested, 1.2% active | AID 588855, 2011; also: potency is read from the fitted curve at half-maximal effect; % is scaled to controls: 0 for no effect and ±100 for the full control effect; nearly all actives have a fitted effect of over 65% in size
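Inhibition was scored as loss of TGF-beta-induced (500 pg/mL final, 18 hours, 37 degrees C) GFP in HEPG2 cells carrying a CAGA-GFP reporter, in DMEM with 1% FBS. Well GFP was summed per cell; Activity was normalised to unstimulated and stimulated DMSO wells, then concentration-response fitting.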
ATXN viability – Viability Counterscreen for Primary qHTS for Inhibitors of ATXN expression; Potency, µM (highest dose often 56.7 µM), usual class: cytotoxic; 400,000 tested, 0.49% active; S2 cells (HEK-293 line with an ATXN2-luciferase reporter) viability, CellTiter-Fluor protease fluorescence, 24 h; also: potency is read from the fitted curve at half-maximal effect; nearly all actives have a fitted effect of over 40% in size
HepG2 viability – qHTS for Inhibitors of TGF-b: Cytotox Counterscreen; HepG2 CAGA-GFP viability, ATP luminescence, 18 h; Potency, µM (series often up to 46.1 µM), for the others: top-dose activity change, negative = cytotoxicity, most hits filed as cytotoxic; 410,000 tested, 0.76% active; also: potency is read from the fitted curve at half-maximal effect
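CellTiter-Glo luminescence gave cytotoxicity after 18 hours at 37 degrees C. The cells were HepG2 CAGA-GFP in 1% FBS DMEM, stimulated with 500 pg/mL TGF-beta after compound addition. %Activity was normalised to no-cell wells (complete cell-killing) and DMSO (no toxicity), and curves were fitted and classified.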
IL-1B inflam inh – qHTS for Inhibitors of Inflammasome Signaling: IL-1-beta AlphaLISA Primary Screen; 360,000 tested, 4.7% active; activity change, % at 57.5 µM; AID 743279, 2014; THP-1 LPS/ATP IL-1B secretion, AlphaLISA, 16 h; hits give low values; in the data active = activity change below about -50%; inconclusive = mostly about -30% to -49%; also: % is scaled to controls: 0 for no effect and ±100 for the full control effect
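THP-1 cells pretreated 1 hr with compounds (up to 57.5 uM final), then stimulated with LPS (250 ng/mL final) plus ATP (1.25 mM final); secreted IL-1B measured by AlphaLISA after 16 hr, decreased signal indicating inhibition.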
Numbers without * were called inactive; i = inactive; u = inconclusive; x = no result given; ! = not confirmed by another sample; [ ] = remark or other dose. Unless noted, calls follow the shape of the dose curve; as a rule, active = well fitted curve in the direction sought with a large enough effect; inconclusive = small, poorly fitted or top-dose-only effect, or another doubt; inactive = no such curve, though single readings can be large; an effect the other way counts as inactive or inconclusive.

SMILES	ATXN2 expr inh	TGFb inhibitor	ATXN viability	HepG2 viability	IL-1B inflam inh
CCn1c2ccccc2c2cc(NC(=O)c3ccco3)ccc21	3%	-4%	i	-1%	-52*
CCOCc1nc(N)nc(N)c1-c1cccc(Cl)c1	x	0%	i	11µM*	11
O=c1cccc2c1c1cc[nH]c3ccc(=O)n2c31	3%	u	i	-27%	-72*
CC(=O)Nc1sc(C)c(C)c1C(=O)OCC(=O)Nc1cccc(C)c1	u	u	u	-13%	-59*
Cc1ccc(-n2[nH]c3c4c(ccc3c2=O)C(=O)c2ccccc2C4=O)cc1	-19%	9%	i	-7%	-4
N#CC(C#N)=C1C(=O)N(CCN2CCCCC2)c2ccccc21	-20%	1%	u	-39%	u
CCN1CCN(c2ccc(NC(=O)CCc3c(C)nc4c(-c5ccccc5)c(C)nn4c3C)cc2)CC1	u	u	u	-15%	-62*
c1ccc(C[C@H]2CNCCN2CCCCC2CCCCC2)cc1	-32%	u	u	-105%	-80*
Cc1nc2ccccc2nc1OCc1cccc(Cl)c1	-5%	11µM*	i	-43%	19
CC(C)Cc1nc(N2CCN(C(=O)c3ccco3)CC2)c(C#N)c2c1CCCC2	u	u	u	-46%	-27
Cc1nc(NC(=O)c2cc3c(s2)CCCCC3)sc1C(=O)N(C)C	34%	14%	u	-19%	-53*
Cc1cc2oc(C(=O)Nc3cccc(-c4nc5ccccc5o4)c3)c(C)c2cc1C	7%	-44%	i	-3%	x
COc1cccc(Cn2c(C)c(CNCc3ccccc3Cl)c(C(=O)O)c2C)c1	2%	-2%	i	1%	x
COc1ccc(OC)c(Nc2ncc3c(n2)CCN(Cc2cc(OC)c(OC)c(OC)c2)C3)c1	8%	1%	i	-4%	x
Cc1cc(C)c(NC(=O)COCc2cc(-c3cccs3)on2)c(C)c1	x	-18%	x	-34%	x
Cc1cccc2sc(N(CCCN(C)C)C(=O)c3ccc(Cl)s3)nc12	22µM*!	u	u	-17%	-62*
O=C(Nc1ccc(F)c(Cl)c1)C1CCCCC1	10%	-17%	u	-12%	-14
CC(C)CCN(C)C1CCN(S(=O)(=O)c2cccc(C(F)(F)F)c2)CC1	-7%	-13%	i	-43%	-53*
Cc1oc(-c2ccc(Cl)cc2)nc1CSCC(=O)NC1CCN(Cc2ccccc2)CC1	u	u	i	-21%	-61*
COc1ccc(NC(=O)c2cnc3sc(N4CCOCC4)nn3c2=O)c(OC)c1	4%	0%	i	-5%	x
CCOc1ccccc1NC(=O)/C(C#N)=C/c1c(C)nn(-c2ccccc2)c1Cl	-5%	23%	i	11%	-51*
COc1ccccc1CNC(=O)Nc1nc(C(N)CCc2ccccc2)cs1 (centres undefined)	u	u	x	13µM*	u
NC(=O)COC(=O)c1ccc(Cl)c(S(=O)(=O)N(Cc2ccccc2)c2ccc(Cl)cc2)c1	8%[11.3 µM]	16µM*	i	1%	30
Cc1cc(C(=O)C(=O)Nc2nncs2)c(C)n1-c1ccc(Cl)cc1	1%	-30%	i	-12%	x
O=C(N/N=C/C=C/c1ccccc1[N+](=O)[O-])c1cc(-c2cccnc2)nc2ccccc12	x	-24%	i	-42%	-14
SMILES	ATXN2 expr inh	TGFb inhibitor	ATXN viability	HepG2 viability	IL-1B inflam inh
c1cncc(OC2CCN(Cc3ccc4c(c3)CN(Cc3ccc5c(c3)CCO5)CCO4)CC2)c1	x	x	i	x	x
C(=C\c1ccnc2ccccc12)/c1ccccc1	x	3%	x	-23%	x
COc1cccc(Cc2nc3ccccc3nc2SCC(=O)NCCc2ccccc2)c1	-20%	u	x	-37%	x
CCCc1nc(SCC(=O)NNC(=O)c2ccc(OC)cc2)c2ccccc2n1	-19%	-25%	i	-32%	9
CCNc1ccc2noc3c2c1C(=O)c1ccccc1-3	14%	-9%	u	-19%	-94*
Cc1cccc(-c2noc(-c3ccc4c(c3)OCO4)n2)c1	64%	0%	x	-3%	15
O=C(O)CCS(=O)(=O)c1nc(-c2cccs2)cc(C(F)(F)F)n1	24%	u	i	-26%	-29
Cc1ccc(C)c2c1NC(C(=O)O)C1CC=CC21 (centres undefined)	x	-16%	x	-3%	x
OC(c1cccc(Cl)c1)c1nc(-c2ccc(Cl)cc2)cs1 (centres undefined)	-25%	13µM*	i	13µM*	0
COc1cc2c(cc1O)C(Cc1ccc(O)cc1)NCC2 (centres undefined)	4%	2%	i	4%	-7
COc1cccc(Nc2nc(C(N)COCc3ccccc3)cs2)n1 (centres undefined)	-22%	u	i	11µM*	x
O=C1NC[C@H](Cc2ccccc2)N(C[C@H]2CCCN2C[C@H](Cc2ccccc2)N2C[C@H](Cc3ccccc3)N(CC3CCCCCC3)C(=O)C2=O)C1=O	u	u	18µM*	-70%	-69*
COc1cccc2c1C(=O)c1c(O)c3c(c(O)c1C2=O)C[C@@](O)(C(=O)CO)C[C@H]3O[C@H]1C[C@H](N)[C@H](O)[C@H](C)O1	0.27µM*	x	x	x	x
C=CCOC(=O)C1=C(C)NC(C)=C(C(=O)OCC=C)C1c1ccc(C)o1	-11%	-14%	i	6%	-77*
O=C(CN1C(=O)/C(=C/c2ccccc2F)SC1=S)NC1C=CS(=O)(=O)C1 (centres undefined)	2%	-6%	i	0%	-50*
Cc1ccc2c(c1)c1c3n2CCN(C(=O)c2ccc(C(F)(F)F)cc2)C3CCC1 (centres undefined)	-5%	10%	i	2%	x
COc1cccc(O)c1CN1CCC2(CC1)c1ccccc1[C@@H](NC(=O)c1ccsc1)[C@@H]2OC	x	x	i	x	x
CCc1ccc(NC(=O)c2ccc(F)c(S(=O)(=O)NCCc3ccc(OC)c(OC)c3)c2)cc1	x	u	x	-28%	x
Nc1nc(N)c(N=Nc2ccccc2)c(=O)[nH]1	22%	-1%	i	2%	u
CNC1CCC(N(Cc2cccc(-c3ccncc3)c2)C(=O)c2sc3ccccc3c2Cl)CC1 (centres undefined)	24µM*	x	x	x	x
Cc1c(NC(=O)Nc2ccccc2C(F)(F)F)sc2nc3n(c(=O)c12)CCC(C)CC3 (centres undefined)	-1%	-22%	i	-20%	x
Cc1ccc(Nc2nc(NCc3ccco3)c3ccccc3n2)cc1	u	11µM*	i	-47%	-109*
CN(C)c1ccc(C(=O)Nc2nc3c(s2)CCCC3)cc1	u	-19%	u	-5%	-29
